# Bioassay records (PubChem BioAssay)
# TWEAK-Fn14 inh – inhibitors of TWEAK-Fn14 interaction signaling. TWEAK-stimulated Fn14 reporter cells, luciferase luminescence, 8 h. inhibition, % at 10 µM. 2% of 360,000 active. AID 1159606; in the data active means inhibition above about 50%
# PAX8 reporter – inhibitors of PAX8 transcriptional activity in RMG-I cells; RMG-I TPO-luciferase reporter, SteadyGlo, 24 h; inhibition, % at 12.6 µM; 1.2% of 360,000 active; AID 652154;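 active means mean replicate inhibition at least 60% with every replicate also reaching 60%; inconclusive means only one of the two criteria is met; inactive means mean below 60% and not all replicates reaching 60%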;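 further: luciferase light reporting Pax8 driven TPO promoter activity; plate controls were median of neutral control wells for no effect and mitoxantrone controls for full effect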
# LGR2 inh – blocks bursicon-induced cAMP signaling via Drosophila LGR2 | HEK293 LGR2, CRE-luciferase, bursicon-stimulated, 4 h | inhibition, % at 9.99 µM | 0.35% of 380,000 active;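 active means drop in luminescence signal, shown as inhibition above about 50% in the replicate tests, limit read from the data, passing the limit was not always enough; inconclusive means probably only some replicates passing the limit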;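 further: agonist challenge used bursicon conditioned medium at about half maximal strength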
# TROY NFkB inh – inhibitors of TROY-dependent NF-kB signaling; 0.98% of 360,000 active; inhibition, % at 10 µM; Q293 LMP1-TROYcd NF-kB luciferase reporter, 4 h;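 active means compounds whose plate-normalised and pattern-corrected inhibition of the luciferase reporter signal at the single screening dose is 50% or more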
# EWS-Fli inh – blocks EWS/Fli oncoprotein-driven transcription; inhibition, % at 12.6 µM; AID 651661; 0.67% of 350,000 active; A673 NR0B1-luciferase reporter, viability-normalised;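 active means mean inhibition of at least 50% after viability correction, with every replicate also passing that limit; inconclusive means mean reaches 50% but only one of two replicates passes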;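 further: firefly luciferase signal divided by Alamar Blue viability fluorescence both relative to DMSO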
# * hit, by the source's call; ? = inconclusive; nt = not tested or not shown. The list is not random: actives were taken first. Their share in the collection is about 2.8%.
SMILES,TWEAK-Fn14 inh,PAX8 reporter,LGR2 inh,TROY NFkB inh,EWS-Fli inh
CCCCc1c(C)c(C#N)c2[nH]c3ccccc3n2c1=O,9,nt,nt,52*,nt
C[C@H]1CCCCO[C@@H](CN(C)Cc2ccc(C(=O)O)cc2)[C@@H](C)CN([C@@H](C)CO)C(=O)c2cc(NS(=O)(=O)c3cccs3)ccc2O1,nt,-8,4,nt,-8
COc1cccc(C#Cc2ccc([C@@H]3[C@H]4CN(C(=O)Cc5cccnc5)CC(=O)N4[C@H]3CO)cc2)c1,nt,nt,4,nt,2
CC(C)(C)OC(=O)NCCCC[C@H](NC(=O)c1nc[nH]c1C(=O)NC(c1ccccc1)c1ccccc1)C(=O)OC(C)(C)C,27,80*,7,-3,22
COc1ccc(-c2ccc3n(c2=O)C[C@H]2[C@H](CO)[C@@H](C(=O)NC4CCC4)N(S(C)(=O)=O)[C@@H]32)cc1,nt,nt,-12,nt,0
COc1ccc(OC)c(-c2cc(C3CCN(c4cc(Cl)nc(N)n4)CC3)[nH]n2)c1,67*,nt,nt,53*,nt
COc1ccc(NC(=O)N(C)C[C@H]2OCCCC[C@H](C)Oc3ccc(NS(=O)(=O)c4ccc(F)cc4)cc3C(=O)N([C@@H](C)CO)C[C@@H]2C)cc1,nt,15,-7,nt,12
C[C@@H]1CCCCO[C@H](CN(C)C(=O)Nc2ccc(C(F)(F)F)cc2)[C@@H](C)CN([C@@H](C)CO)C(=O)c2cc(NC(=O)Nc3ccccc3)ccc2O1,nt,93*,8,nt,-11
CC=Cc1ccc2n(c1=O)C[C@H]1[C@H](CO)[C@@H](C(=O)NCCC)N(Cc3cccc(F)c3)[C@@H]21 (mixture of isomers),nt,-2,-3,nt,1
Cc1ccc(NC(=O)CSc2ncnc3ccccc23)cc1S(=O)(=O)N1CCCCC1,72*,nt,28,35,nt
COc1ccc(N=C2S/C(=C\c3ccc(Cl)c([N+](=O)[O-])c3)C(=O)N2CCN(C)C)cc1,60*,6,?,81*,64*
COc1ccc(N2CCCn3c2nc2c3c(=O)n(CCN3CCOCC3)c(=O)n2C)cc1,12,nt,nt,26,nt
C[C@@H]1CN([C@@H](C)CO)S(=O)(=O)c2ccc(C#Cc3ccc(F)cc3)cc2O[C@H]1CN(C)S(=O)(=O)c1ccc(F)cc1,nt,nt,12,nt,26
COc1cccc(S(=O)(=O)N2CCCCN3[C@H](C2)[C@H](c2ccc(-c4ccccc4)cc2)[C@@H]3CO)c1,nt,3,3,nt,-6
C[C@@H]1CN([C@H](C)CO)C(=O)c2cc(NS(=O)(=O)c3cccs3)ccc2O[C@@H](C)CCCCO[C@@H]1CN(C)Cc1ccc(C(F)(F)F)cc1,nt,94*,-10,nt,-1
CCc1ccc2c(c1)C(=O)C(=O)N2CCS(=O)(=O)c1ccccc1,-6,-15,-11,-27,nt
COC(=O)C(=C/C(C)=C/c1cccnc1)C(=O)OC,65*,18,28,42,2
C[C@H]1CN([C@@H](C)CO)C(=O)Cc2cc(NC(=O)Nc3cccc4ccccc34)ccc2O[C@@H]1CN(C)C(=O)Nc1ccccc1,nt,10,-9,nt,2
CC1(C)CNc2cc(N)ccc2S1,51*,19,-15,51*,-22
Cc1cccc(N2CCN(C(=O)C3(S(=O)(=O)c4ccc(Cl)cc4)CC3)CC2)c1C,-11,13,4,29,0
CCCCCNCc1ccc(Cl)cc1,-13,3,3,-1,-4
C[C@H]1CCCCO[C@@H](CN(C)Cc2ccc(C(=O)O)cc2)[C@@H](C)CN([C@@H](C)CO)C(=O)c2cc(NS(=O)(=O)c3ccc(Cl)cc3)ccc2O1,nt,87*,7,nt,-17
C[C@@H]1CCCCO[C@H](CN(C)Cc2ccc(Cl)c(Cl)c2)[C@H](C)CN([C@@H](C)CO)C(=O)c2cc(NC(=O)Nc3ccccc3)ccc2O1,nt,82*,6,nt,8
O=C(CCl)N1c2ccccc2CCc2ccccc21,20,17,14,12,84*
CN(C)C/C=C/C(O)(c1ccccc1)c1ccccc1,2,1,0,6,0
SMILES,TWEAK-Fn14 inh,PAX8 reporter,LGR2 inh,TROY NFkB inh,EWS-Fli inh
C[C@H]1CN([C@@H](C)CO)C(=O)Cc2cc(N(C)C)ccc2O[C@H]1CN(C)Cc1ccccc1,nt,-34,-8,nt,-14
O=C(CCCN1C(=O)/C(=C/c2ccccc2Cl)SC1=S)N1CCCC1,58*,-4,29,11,3
O=C(/C=C\Nc1cccc(F)c1)c1cccs1,10,nt,nt,-56,nt
COc1cccc(CNc2nc3ccccc3n2CCN2CCCCC2)c1OC,-30,nt,nt,11,nt
C[C@H]1CN([C@@H](C)CO)C(=O)c2cccc(NC(=O)Nc3ccc4c(c3)OCO4)c2O[C@@H]1CN(C)C(=O)Nc1ccccc1,nt,-8,29,nt,0
CC1C(=O)C(C)C(c2cc(Br)ccc2O)NC1c1cc(Br)ccc1O (configuration not stated),9,-15,4,63*,24
COc1ccccc1C(=O)Nc1nc2ccccc2[nH]1,107*,129*,103*,89*,92*
COc1cccc(-c2cnc3c(c2)C(=O)N([C@H](C)CO)C[C@H](C)[C@H](CN(C)S(=O)(=O)c2cccs2)O3)c1,nt,nt,-31,nt,2
C[C@@H]1CCCCO[C@@H](CN(C)Cc2ccccc2)[C@@H](C)CN([C@@H](C)CO)C(=O)c2cc(NS(=O)(=O)c3ccc(Cl)cc3)ccc2O1,nt,76*,10,nt,9
CC(=O)c1c(N2CCOCC2)[nH]c(-c2ccccc2)nc1=S,15,18,-10,67*,2
Cc1noc(C)c1NC(=O)N(C)C[C@@H]1OCCCC[C@@H](C)Oc2ccc(NS(=O)(=O)c3ccc(Cl)cc3)cc2C(=O)N([C@H](C)CO)C[C@@H]1C,nt,-28,-5,nt,-5
Cn1c(=O)c2cc(NC(=O)Cc3cccc4ccccc34)ccc2n1-c1ccccc1,6,22,7,24,33
C[C@@H]1CCCCO[C@H](CN(C)S(=O)(=O)c2ccc(Cl)cc2)[C@@H](C)CN([C@@H](C)CO)C(=O)c2cc(NC(=O)Nc3ccc(F)cc3)ccc2O1,nt,66*,17,nt,6
COc1ccc(S(=O)(=O)N(C)C[C@@H]2OCCCC[C@@H](C)Oc3ccc(NC(=O)Nc4ccc5c(c4)OCO5)cc3C(=O)N([C@@H](C)CO)C[C@H]2C)cc1,nt,-11,0,nt,-2
O=[N+]([O-])c1ccc(/C=C/c2ccc3cccc(O)c3n2)cc1,-27,-41,-43,41,-70
Cc1ccc(S(=O)(=O)N(C)C[C@H]2Oc3cc(C#Cc4ccncc4)ccc3S(=O)(=O)N([C@@H](C)CO)C[C@H]2C)cc1,nt,104*,nt,nt,19
O=C(CCCn1c(=S)[nH]c2ccccc2c1=O)N1CCN(c2cccc(Cl)c2)CC1,51*,nt,nt,52*,nt
CCn1cc(/C=C/c2cc[n+](C)cc2)c2ccccc21,7,77*,12,11,-16
C[C@@H]1CN([C@@H](C)CO)C(=O)Cc2cc(NC(=O)Cc3cn(C)c4ccccc34)ccc2O[C@H]1CN(C)S(=O)(=O)c1ccccc1,nt,-8,9,nt,5
Cn1c(CCN2CCCC2)nc2cc(NS(=O)(=O)c3ccc(Cl)cc3)ccc21,23,101*,8,3,29
O=C(c1ccc2ccccc2c1)c1cccc(F)c1C(=O)O,-4,5,-12,-13,-1
C[C@@H]1CCCCO[C@H](CN(C)CC2CCCCC2)[C@H](C)CN([C@@H](C)CO)C(=O)c2cc(NC(=O)Nc3ccccc3)ccc2O1,nt,78*,5,nt,19
Cc1noc(C)c1NC(=O)N(C)C[C@H]1Oc2c(NC(=O)c3ccc(-c4nccs4)cc3)cccc2C(=O)N([C@H](C)CO)C[C@@H]1C,nt,nt,1,nt,-8
